PP5 inh – PP5 (human) phosphatase inhibition. purified PP5c, OMFP substrate fluorescence. inhibition, % at 6.7 µM. AID 1987. P53041. 0.18% of 320,000 active;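 active = inhibition above the campaign's mean inhibition across all tested compounds plus 3 SD, cut at about 9.5% in these data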;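 also: 0% = DMSO only and 100% = 100 µM cantharidin control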
Target sequence (P53041 whole entry, looked up): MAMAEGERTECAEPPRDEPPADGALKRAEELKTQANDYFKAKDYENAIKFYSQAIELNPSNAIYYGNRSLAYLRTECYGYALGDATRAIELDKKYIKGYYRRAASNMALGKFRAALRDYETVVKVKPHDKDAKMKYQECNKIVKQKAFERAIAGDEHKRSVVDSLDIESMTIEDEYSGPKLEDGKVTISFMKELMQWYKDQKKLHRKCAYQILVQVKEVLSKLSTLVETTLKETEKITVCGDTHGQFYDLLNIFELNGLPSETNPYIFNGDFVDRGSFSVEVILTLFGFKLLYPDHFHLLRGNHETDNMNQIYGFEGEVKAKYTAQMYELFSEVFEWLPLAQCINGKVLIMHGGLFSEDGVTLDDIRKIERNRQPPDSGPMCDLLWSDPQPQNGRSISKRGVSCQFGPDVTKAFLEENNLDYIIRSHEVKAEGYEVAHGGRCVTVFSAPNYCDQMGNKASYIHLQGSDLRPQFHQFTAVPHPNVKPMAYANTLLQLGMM
PP1 counter – blocks human PP1-alpha phosphatase, a PP5 counter-screen | inhibition, % at 6.7 µM | purified PP1alpha, OMFP fluorescence | AID 2235 | 0.9% of 320,000 active | P62136;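 active = inhibition above the mean inhibition of all tested compounds plus 3 SD, computed separately for each screening campaign, cut at about 15% in these data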
LYPLA2 inh – blocks human lysophospholipase 2, a PME1 counter-screen; 0.38% of 320,000 active; O95372; recombinant LYPLA2, FP-Rh probe fluorescence polarization; inhibition, % at 5.9 µM; AID 2177;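 active = inhibition above the screen-wide mean plus 3 SD, limit set per campaign, cut at about 26% in these data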;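 also: 0% = LYPLA2 with DMSO and 100% = wells lacking LYPLA2 enzyme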
Fam108B inh – counter-screen for RBBP9 inhibitors: inhibitors of mouse Fam108B | recombinant Fam108B, FP-Rh probe fluorescence polarization | inhibition, % at 9.51 µM | 0.33% of 300,000 active | AID 1947;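 active = inhibition above the screen mean inhibition plus 3 SD, computed separately per campaign, cut at about 18% in these data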;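 also: inhibitors lower polarization as less probe binds the enzyme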
PME-1 primary – blocks human protein phosphatase methylesterase 1. Q9Y570. inhibition, % at 5.9 µM. 0.53% of 320,000 active. recombinant PME-1, FP-Rh probe fluorescence polarization. AID 2130;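 active = inhibition above the campaign mean of all compounds plus 3 SD, cut at about 26% in these data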;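 also: competitive labeling of PME-1 active site by serine hydrolase directed probe; 0% = PME-1 with DMSO and 100% = wells lacking PME-1 enzyme; inhibitors block probe labeling so polarization falls and inhibition rises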
LYPLA1 counter – blocks human lysophospholipase 1, a PME1 counter-screen; O75608; recombinant LYPLA1, FP-Rh probe fluorescence polarization; inhibition, % at 5.9 µM; 0.16% of 320,000 active; AID 2174;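 active = inhibition above the mean of all tested compounds plus 3 SD, set per campaign, cut at about 14% in these data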;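 also: inhibitors block serine hydrolase probe labeling of LYPLA1 so polarization falls; 0% = enzyme with DMSO and 100% = wells lacking LYPLA1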
Fam108b confirm – Fam108b (mouse) hydrolase inhibition, confirmation assay; shares compounds with Fam108B inh; recombinant Fam108b, FP-Rh probe fluorescence polarization; inhibition, % at 9.51 µM; 44% of 930 active;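 active = inhibition above a limit from the primary screen, the mean over all compounds plus 3 SD, cut at about 19% in these data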;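 also: 0% = median of active Fam108b wells and 100% = catalytically dead S170A mutant; inhibitors free the probe so polarization falls as inhibition rises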
Fam108b inh – inhibits mouse Fam108b in gel-based ABPP; shares compounds with Fam108B inh; recombinant Fam108b, fluorophosphonate probe; inhibition, % at 20 µM; 44% of 260 active; AID 588649; in the data active = inhibition above about 40%
* marks the source's active call; other numbers are inactive results; x = not tested or not shown. Compounds with a hit are over-represented: about 1.8% of the library has one in this group of screens.

SMILES | PP5 inh | PP1 counter | LYPLA2 inh | Fam108B inh | PME-1 primary | LYPLA1 counter | Fam108b confirm | others
COc1cc2c(cc1NC(=S)Nc1cccc(C(F)(F)F)c1)oc1ccccc12 | -1 | -3 | -11 | 24* | -1 | -4 | 45* | Fam108b inh=85*
CCCCCCCCCCCCCCCC[n+]1ccc(C=NO)cc1 | x | x | x | x | x | x | x | Fam108b inh=75*
CCOC(=O)c1c(C)[nH]c(C2=NNC(=Nc3cccc(Cl)c3)SC2)c1C | 0 | 2 | -3 | 22* | 34* | -10 | -4
CC1CCN(c2oc(-c3ccc(F)cc3)nc2C#N)CC1 | 2 | 3 | 3 | 1 | -2 | 1 | x
[N-]=[N+]=NC[C@H](Cc1ccccc1)N1CC[C@@H](NC(=O)OCc2ccccc2)CCC1=O | 0 | -4 | 0 | 4 | 1 | -1 | x
C/C(=C\C(=O)c1cccnc1)Nc1ccc(O)cc1 | -5 | -6 | 9 | 48* | -16 | 2 | -3
Oc1ccc(C=NNc2ccnc3cc(Cl)ccc23)cc1O | x | x | x | x | x | x | x | Fam108b inh=85*
COc1ccccc1NC(=O)c1sc(Cl)nc1C | 0 | -5 | 1 | 0 | 1 | 1 | x
O=C(NCc1nnc2c(C(F)(F)F)cc(Cl)cn12)c1ccco1 | -2 | -4 | 5 | -2 | 6 | 4 | x
O=C(O)c1cccc(-n2cccc2/C=C/[N+](=O)[O-])c1 | -1 | 5 | 3 | 25* | -13 | -2 | 1
COc1ccc(-c2csc3nc(-c4cccnc4)nc(N4CCC(C(N)=O)CC4)c23)cc1OC | 3 | 1 | 0 | -8 | -6 | 0 | x
CCCN(C(=O)CSCC(=O)Nc1ccc(OC)cc1)c1c(N)n(Cc2ccccc2)c(=O)[nH]c1=O | 1 | -4 | -4 | -2 | 1 | 6 | x
COc1ccc(-c2nc(-c3ccccc3)c(-c3cc([N+](=O)[O-])ccc3C)[nH]2)cc1O | 4 | 5 | 1 | 28* | 39* | -4 | 11
O=C(Nc1ccc(N2CCCC2)c(S(=O)(=O)Nc2cccc(C(F)(F)F)c2)c1)c1cccs1 | 8 | 2 | -5 | 21* | 8 | -9 | 33* | Fam108b inh=85*
Cc1ccc(NS(=O)(=O)c2cc([N+](=O)[O-])ccc2NNC(=S)Nc2cc(C)ccc2C)c(C)c1 | 7 | 3 | 4 | 27* | 23 | -13 | -16
O=C(N/N=C/c1c(O)ccc2ccccc12)c1cccc(C(F)(F)F)c1 | -8 | -3 | 1 | 19* | 15 | -11 | 9
Oc1ccc(Nc2nc3ccccc3nc2Nc2ccc(O)cc2)cc1 | 6 | 2 | -20 | 45* | 33* | -13 | 15
CCCOc1ccc(NC(=O)c2c(-c3ccccc3)noc2C)cc1 | 1 | -5 | -2 | 2 | -5 | -2 | x
CCC(C(=O)Nc1ccsc1C(=O)OC)c1ccccc1 (stereo unspecified) | 2 | 4 | -4 | -3 | 1 | 0 | x
COc1cc(CC(=O)N(C)CC(=O)Nc2cc(C)ccc2C)cc(OC)c1OC | 3 | -1 | 4 | 3 | 0 | 2 | x
CC(C)(C)c1nc2scc(-c3cccs3)c2c(=O)o1 | 0 | 1 | 5 | 55* | -4 | -1 | 106* | Fam108b inh=85*
CCOc1ncccc1C(=O)OCC(=O)Nc1ccc2c(c1)OCCO2 | -2 | -3 | 1 | x | -2 | 0 | x
C=C1c2cccc(O)c2C(O)=C2C(=O)[C@]3(O)C(O)=C(C(N)=O)C(=O)[C@@H](N(C)C)[C@@H]3[C@@H](O)[C@H]12 | 1 | 50* | 14 | 26* | 0 | -7 | -5
O=[N+]([O-])c1ccc(S(=O)(=O)Nc2ccc(-c3csc(-c4ccccc4)n3)cc2)cc1 | 8 | 7 | -7 | 25* | 4 | -12 | -7
Oc1ccc(N=Nc2ccccc2-c2nn[nH]n2)c(O)c1 | 2 | -1 | 9 | 40* | 22 | 1 | 41* | Fam108b inh=0
SMILES | PP5 inh | PP1 counter | LYPLA2 inh | Fam108B inh | PME-1 primary | LYPLA1 counter | Fam108b confirm | others
O=C(Nc1ccc(N2CCCCC2)c(Cl)c1)c1ccc(N2CCOCC2)c([N+](=O)[O-])c1 | 2 | 1 | -8 | 19* | 6 | -5 | 8
COc1ccc(OC)c(NC(=O)Nc2ccc(Cl)cc2)c1 | 4 | 2 | -2 | 23* | 21 | -12 | 14
O=C(NCC1CC1)c1ccc(Nc2nc3ccc(Br)cc3[nH]2)cc1 | 1 | 0 | -6 | 19* | 7 | -13 | 48* | Fam108b inh=75*
CN(C)c1ccc(S(=O)(=O)N2CCCCC2)cc1NC(=O)C1=NN(c2ccccc2)C(=O)CC1 | -1 | -1 | 3 | 1 | 1 | 3 | x
O=C(N/N=C/c1ccco1)c1cc(-c2ccccc2)nc2ccccc12 | -2 | 1 | -1 | 2 | -2 | -3 | x
CCC(=O)c1cn(CC(=O)Nc2ccc(OC)cc2)c2ccccc12 | 7 | 7 | -4 | -6 | 1 | 3 | x
O=C(O)CN1C(=O)/C(=C/C=C/c2ccccc2)SC1=S | 3 | 2 | 5 | -1 | -5 | 2 | x
O=C(NCCS(=O)(=O)N1CCN(c2ccccc2F)CC1)c1cccs1 | 0 | 1 | 9 | -1 | -5 | 0 | x
O=C(NCc1ccco1)c1sc(=S)n2c1[nH]c(=O)c1ccccc12 | -2 | 0 | 10 | 38* | 16 | 2 | 34* | Fam108b inh=15
Cc1ccc(S(=O)(=O)Nc2ccccc2C(=O)Nc2nc(-c3ccc(F)cc3)cs2)cc1 | 2 | 17* | -13 | 24* | 6 | -4 | 97* | Fam108b inh=65*
COc1ccc(N(CC(=O)NCc2cccs2)S(=O)(=O)c2ccc(F)cc2)cc1 | 4 | 1 | 7 | x | 1 | 0 | x
O=C(c1ccc2c(c1)OCO2)C1CCCN(Cc2ccc(OC(F)F)cc2)C1 (stereo unspecified) | 3 | 0 | 12 | 5 | 3 | 0 | x
CC1=NN(c2ccc(Cl)cc2)C(=O)C1C(c1cccc(O)c1)c1c(C)[nH]n(-c2ccc(Cl)cc2)c1=O (stereo unspecified) | 8 | 3 | 18 | 31* | 17 | -4 | 17
CCC/C(C)=N/NC(=O)c1ccccc1O | -6 | -4 | -4 | -3 | -10 | -2 | x
NCCCC[C@H]1CNC(=O)C(=O)N1CCCCC1CCCCC1 | 1 | -4 | -7 | -4 | 1 | 0 | x
COc1ccc(-c2nc(SCC(=O)NCc3ccco3)c(-c3ccccc3)[nH]2)cc1OC | 1 | -1 | -5 | 20* | 7 | -1 | -3
COC(=O)/C=C1\OC(c2ccccc2)=CC1=O | 3 | -2 | 3 | -4 | 0 | 1 | x
O=C(COC(=O)c1ccccc1C(=O)OCC(=O)NCCc1c[nH]c2ccccc12)NCCc1c[nH]c2ccccc12 | 4 | 2 | -7 | 19* | 9 | -7 | 11

Screens: PubChem BioAssay, The Scripps Research Institute Molecular Screening Center
